The full data set covers some 7,900 targets. This sample favours those with a hit. About 0.6% of all pairs of compound and target were hits. Unmarked numbers belong to inactive results.
Compound: CC1=C(SC2=C1C(=N[C@H](C3=NN=C(N32)C)CC(=O)N)C4=CC=C(C=C4)Cl)C
Experiment: log2 fold change, soluble protein after heating vs DMSO (PISA); higher = thermal stabilisation; K562 cells, 10 uM, 30 min; active = over 0.2 and 3.5 SD of the protein, either way, in both replicates (recomputed)
Outline: (§1)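 K562 cells (2×10^6 cells/mL) were treated with 10 μM compound for 30 min, and aliquots were heated for 3 min over 48°C-58°C. Pooled aliquots were extracted in PBS with 0.5% NP-40 at 4°C, and the supernatant after 21,000xg for 90 min was measured by TMTpro 16plex LC-MS/MS with channel sums equalised. Reported thermal stability, relative to control samples and from duplicates, is a log2 fold change.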

Sequence of UniProt Q8NDZ6 (Q8NDZ6 whole entry, looked up): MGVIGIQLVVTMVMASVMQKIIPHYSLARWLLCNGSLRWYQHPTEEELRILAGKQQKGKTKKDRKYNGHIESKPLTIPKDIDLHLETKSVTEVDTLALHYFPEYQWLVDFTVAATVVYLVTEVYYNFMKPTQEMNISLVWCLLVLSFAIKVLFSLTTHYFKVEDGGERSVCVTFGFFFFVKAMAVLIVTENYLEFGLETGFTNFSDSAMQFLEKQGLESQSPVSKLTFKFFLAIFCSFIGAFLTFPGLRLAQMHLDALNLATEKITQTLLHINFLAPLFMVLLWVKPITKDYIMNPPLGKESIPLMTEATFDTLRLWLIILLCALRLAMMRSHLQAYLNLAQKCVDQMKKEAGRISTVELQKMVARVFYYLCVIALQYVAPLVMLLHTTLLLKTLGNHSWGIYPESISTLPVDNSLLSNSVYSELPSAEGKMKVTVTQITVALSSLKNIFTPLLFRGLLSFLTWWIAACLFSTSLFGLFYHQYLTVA
Sequence of UniProt Q9HCN3 (Q9HCN3 whole entry, looked up): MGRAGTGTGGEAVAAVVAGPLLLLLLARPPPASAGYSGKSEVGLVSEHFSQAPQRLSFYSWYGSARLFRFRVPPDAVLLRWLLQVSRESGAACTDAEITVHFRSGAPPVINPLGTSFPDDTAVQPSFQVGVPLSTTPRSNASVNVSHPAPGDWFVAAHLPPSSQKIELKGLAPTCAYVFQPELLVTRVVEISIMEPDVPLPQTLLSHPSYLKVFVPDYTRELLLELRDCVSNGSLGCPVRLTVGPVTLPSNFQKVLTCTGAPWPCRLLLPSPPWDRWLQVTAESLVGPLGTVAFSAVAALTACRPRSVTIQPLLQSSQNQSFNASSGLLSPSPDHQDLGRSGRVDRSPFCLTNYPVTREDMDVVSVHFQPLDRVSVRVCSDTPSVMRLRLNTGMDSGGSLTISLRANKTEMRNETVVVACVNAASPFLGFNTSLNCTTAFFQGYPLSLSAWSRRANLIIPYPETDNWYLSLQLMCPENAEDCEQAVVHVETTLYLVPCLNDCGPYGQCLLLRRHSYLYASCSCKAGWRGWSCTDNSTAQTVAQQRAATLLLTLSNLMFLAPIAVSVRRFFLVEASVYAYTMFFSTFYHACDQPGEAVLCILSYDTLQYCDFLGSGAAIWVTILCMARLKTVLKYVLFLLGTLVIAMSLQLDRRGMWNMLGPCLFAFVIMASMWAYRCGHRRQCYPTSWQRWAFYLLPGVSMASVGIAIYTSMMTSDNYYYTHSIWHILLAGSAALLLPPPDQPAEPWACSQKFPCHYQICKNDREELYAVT
Sequence of UniProt Q8NEZ2 (Q8NEZ2 whole entry, looked up): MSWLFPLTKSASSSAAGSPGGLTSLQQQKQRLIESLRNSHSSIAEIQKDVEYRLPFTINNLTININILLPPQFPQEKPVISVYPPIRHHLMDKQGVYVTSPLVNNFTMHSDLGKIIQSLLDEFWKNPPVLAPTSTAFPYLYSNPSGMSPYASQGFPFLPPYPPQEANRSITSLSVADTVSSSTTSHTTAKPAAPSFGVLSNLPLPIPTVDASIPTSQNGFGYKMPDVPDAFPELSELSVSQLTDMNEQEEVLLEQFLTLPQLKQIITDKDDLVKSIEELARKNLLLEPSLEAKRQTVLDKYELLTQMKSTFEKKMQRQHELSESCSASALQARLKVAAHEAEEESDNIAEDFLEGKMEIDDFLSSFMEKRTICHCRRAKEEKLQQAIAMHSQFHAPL
Sequence of UniProt Q9BQB6 (Q9BQB6 whole entry, looked up): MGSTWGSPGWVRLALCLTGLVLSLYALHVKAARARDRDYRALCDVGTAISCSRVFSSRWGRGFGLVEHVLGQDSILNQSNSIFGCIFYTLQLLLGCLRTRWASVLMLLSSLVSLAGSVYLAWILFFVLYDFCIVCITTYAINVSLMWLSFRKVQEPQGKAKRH
Sequence of UniProt Q92973 (Q92973 whole entry, looked up): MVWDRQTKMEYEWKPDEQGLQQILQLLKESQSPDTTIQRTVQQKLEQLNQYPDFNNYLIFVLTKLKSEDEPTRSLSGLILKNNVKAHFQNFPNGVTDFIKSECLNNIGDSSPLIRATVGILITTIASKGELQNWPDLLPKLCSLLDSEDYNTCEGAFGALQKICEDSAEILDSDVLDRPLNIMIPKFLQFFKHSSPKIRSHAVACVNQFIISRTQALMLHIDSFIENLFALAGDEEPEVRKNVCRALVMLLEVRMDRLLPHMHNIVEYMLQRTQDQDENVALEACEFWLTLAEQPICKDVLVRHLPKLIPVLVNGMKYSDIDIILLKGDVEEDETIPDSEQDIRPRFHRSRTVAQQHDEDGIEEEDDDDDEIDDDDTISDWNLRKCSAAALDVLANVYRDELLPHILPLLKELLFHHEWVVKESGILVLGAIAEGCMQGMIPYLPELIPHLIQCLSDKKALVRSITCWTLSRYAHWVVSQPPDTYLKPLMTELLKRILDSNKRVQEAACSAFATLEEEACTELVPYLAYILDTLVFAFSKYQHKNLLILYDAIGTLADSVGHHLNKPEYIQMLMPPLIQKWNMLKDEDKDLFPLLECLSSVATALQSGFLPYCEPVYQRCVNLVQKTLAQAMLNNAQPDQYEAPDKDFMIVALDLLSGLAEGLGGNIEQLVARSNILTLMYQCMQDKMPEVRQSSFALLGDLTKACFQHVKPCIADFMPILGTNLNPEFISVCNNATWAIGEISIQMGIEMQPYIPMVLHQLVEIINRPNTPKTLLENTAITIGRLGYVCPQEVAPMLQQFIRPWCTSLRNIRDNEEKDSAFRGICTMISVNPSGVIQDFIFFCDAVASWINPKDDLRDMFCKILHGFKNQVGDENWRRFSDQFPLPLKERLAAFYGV
Sequence of UniProt Q7Z392 (Q7Z392 whole entry, looked up): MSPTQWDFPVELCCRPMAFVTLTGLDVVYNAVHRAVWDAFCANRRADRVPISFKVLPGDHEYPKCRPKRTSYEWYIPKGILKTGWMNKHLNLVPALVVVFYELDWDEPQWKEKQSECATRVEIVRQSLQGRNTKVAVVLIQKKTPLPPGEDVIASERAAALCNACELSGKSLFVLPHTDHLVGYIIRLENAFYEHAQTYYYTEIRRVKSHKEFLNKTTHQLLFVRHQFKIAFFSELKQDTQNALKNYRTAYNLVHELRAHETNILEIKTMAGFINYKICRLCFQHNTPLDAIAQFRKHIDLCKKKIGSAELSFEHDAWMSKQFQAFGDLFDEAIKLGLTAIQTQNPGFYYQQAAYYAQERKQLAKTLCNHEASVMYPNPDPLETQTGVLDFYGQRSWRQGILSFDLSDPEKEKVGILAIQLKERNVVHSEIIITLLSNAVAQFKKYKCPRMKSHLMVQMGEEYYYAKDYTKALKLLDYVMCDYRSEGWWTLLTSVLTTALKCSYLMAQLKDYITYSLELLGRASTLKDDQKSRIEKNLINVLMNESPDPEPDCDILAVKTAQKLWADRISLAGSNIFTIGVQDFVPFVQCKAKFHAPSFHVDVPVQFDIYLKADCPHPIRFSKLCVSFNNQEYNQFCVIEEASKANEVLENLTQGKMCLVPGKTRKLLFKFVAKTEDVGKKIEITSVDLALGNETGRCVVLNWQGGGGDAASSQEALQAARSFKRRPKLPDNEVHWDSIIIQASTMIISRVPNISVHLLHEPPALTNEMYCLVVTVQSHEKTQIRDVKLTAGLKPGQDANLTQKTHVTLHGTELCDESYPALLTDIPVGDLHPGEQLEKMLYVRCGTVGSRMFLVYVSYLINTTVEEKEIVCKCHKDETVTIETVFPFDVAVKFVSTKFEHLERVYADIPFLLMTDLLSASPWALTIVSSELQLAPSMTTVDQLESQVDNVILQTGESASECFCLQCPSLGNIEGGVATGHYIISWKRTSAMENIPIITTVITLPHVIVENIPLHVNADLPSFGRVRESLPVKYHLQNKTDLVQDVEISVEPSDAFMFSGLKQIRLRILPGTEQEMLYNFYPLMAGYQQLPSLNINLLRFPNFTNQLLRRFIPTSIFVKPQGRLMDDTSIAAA
Sequence of UniProt P98170 (P98170 whole entry, looked up): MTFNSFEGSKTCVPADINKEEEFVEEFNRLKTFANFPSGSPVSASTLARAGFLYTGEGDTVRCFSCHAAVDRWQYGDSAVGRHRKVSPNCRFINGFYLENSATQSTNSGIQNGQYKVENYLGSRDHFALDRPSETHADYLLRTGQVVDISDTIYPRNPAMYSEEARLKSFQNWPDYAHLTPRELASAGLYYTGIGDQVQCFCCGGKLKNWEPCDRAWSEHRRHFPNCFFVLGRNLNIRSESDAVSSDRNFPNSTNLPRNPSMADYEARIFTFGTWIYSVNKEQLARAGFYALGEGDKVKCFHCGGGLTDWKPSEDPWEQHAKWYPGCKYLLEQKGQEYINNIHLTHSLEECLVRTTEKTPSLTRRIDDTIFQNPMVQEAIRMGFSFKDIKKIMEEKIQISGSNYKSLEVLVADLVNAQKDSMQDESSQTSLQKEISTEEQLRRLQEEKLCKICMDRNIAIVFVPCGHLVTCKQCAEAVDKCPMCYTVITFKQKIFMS
Sequence of UniProt P51809 (P51809 whole entry, looked up): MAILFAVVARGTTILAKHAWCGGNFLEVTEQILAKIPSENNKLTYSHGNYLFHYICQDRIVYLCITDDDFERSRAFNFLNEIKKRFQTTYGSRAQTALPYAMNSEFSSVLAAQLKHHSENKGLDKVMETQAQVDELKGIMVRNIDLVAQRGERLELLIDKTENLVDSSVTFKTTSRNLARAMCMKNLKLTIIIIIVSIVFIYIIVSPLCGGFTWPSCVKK
Sequence of UniProt A0PJW6 (A0PJW6 whole entry, looked up): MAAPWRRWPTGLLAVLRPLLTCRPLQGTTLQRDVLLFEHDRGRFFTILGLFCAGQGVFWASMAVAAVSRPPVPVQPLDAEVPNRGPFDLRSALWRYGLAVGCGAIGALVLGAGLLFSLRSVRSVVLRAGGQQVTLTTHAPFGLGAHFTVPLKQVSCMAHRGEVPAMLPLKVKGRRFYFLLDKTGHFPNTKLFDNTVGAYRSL
Sequence of UniProt Q96AJ9 (Q96AJ9 whole entry, looked up): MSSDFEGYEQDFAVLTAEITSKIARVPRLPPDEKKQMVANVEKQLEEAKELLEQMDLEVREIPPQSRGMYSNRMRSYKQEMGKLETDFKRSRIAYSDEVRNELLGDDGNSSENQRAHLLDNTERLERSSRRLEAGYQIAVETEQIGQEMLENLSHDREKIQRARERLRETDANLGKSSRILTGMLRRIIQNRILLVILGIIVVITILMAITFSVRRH

Q: Which log2 fold change does the source give for VTI1A (UniProt Q96AJ9) here?
A: Its log2 fold change is 0.009.

Q: With WASHC2A (UniProt Q641Q2) as the target, how does the log2 fold change read?
A: The log2 fold change was -0.041.

Q: With TMEM219 (UniProt Q86XT9) as the target, how does the log2 fold change read?
A: Its log2 fold change is -0.023.

Q: UCHL5 isoform 3 (UniProt Q9Y5K5) was tested. Which log2 fold change did it give?
A: The log2 fold change was 0.232.

Q: WDR4 (UniProt P57081) was tested. Which log2 fold change did it give?
A: The log2 fold change was 0.048.

Q: Which log2 fold change does the source give for WDHD1 (UniProt O75717) here?
A: The log2 fold change was 0.085.

Q: TMEM223 (UniProt A0PJW6) was tested. Which log2 fold change did it give?
A: The log2 fold change was -0.045.

Q: For VPS37A (UniProt Q8NEZ2), which log2 fold change is on record?
A: Its log2 fold change is 0.088.

Q: How did the log2 fold change turn out when TUBAL3 (UniProt A6NHL2) was run?
A: Its log2 fold change is -0.012.

Q: With VPS52 (UniProt Q8N1B4) as the target, how does the log2 fold change read?
A: Its log2 fold change is 0.036.

Q: For TMEM120A (UniProt Q9BXJ8), which log2 fold change is on record?
A: Its log2 fold change is 0.056.

Q: With VKORC1 (UniProt Q9BQB6) as the target, how does the log2 fold change read?
A: The log2 fold change was 0.132.

Q: Which log2 fold change does the source give for VAMP7 (UniProt P51809) here?
A: The log2 fold change was 0.044.

Q: With UBXN8 (UniProt O00124) as the target, how does the log2 fold change read?
A: The log2 fold change was -0.074.

Q: With TRMT61A (UniProt Q96FX7) as the target, how does the log2 fold change read?
A: The log2 fold change was -0.033.

Q: With TNFRSF8 (UniProt P28908) as the target, how does the log2 fold change read?
A: Its log2 fold change is 0.053.

Q: With TRAPPC11 (UniProt Q7Z392) as the target, how does the log2 fold change read?
A: Its log2 fold change is 0.117.

Q: For WDR41 (UniProt Q9HAD4), which log2 fold change is on record?
A: Its log2 fold change is -0.08.

Q: Which log2 fold change does the source give for UBE2Q1 (UniProt Q7Z7E8) here?
A: Its log2 fold change is 0.061.

Q: TRAM1 (UniProt Q15629) was tested. Which log2 fold change did it give?
A: Its log2 fold change is -0.024.

Q: With UBA52 (UniProt P62987) as the target, how does the log2 fold change read?
A: The log2 fold change was -0.301.

Q: For XIAP (UniProt P98170), which log2 fold change is on record?
A: Its log2 fold change is 0.003.

Q: TRIM23 (UniProt P36406) was tested. Which log2 fold change did it give?
A: The log2 fold change was 0.122.

Q: Which log2 fold change does the source give for UFD1 isoform 1 (UniProt Q92890) here?
A: The log2 fold change was 0.038.

Q: With TMEM8A (UniProt Q9HCN3) as the target, how does the log2 fold change read?
A: Its log2 fold change is 0.038.

Q: Which log2 fold change does the source give for TRIM4 (UniProt Q9C037) here?
A: Its log2 fold change is -0.014.

Q: For TMEM161B (UniProt Q8NDZ6), which log2 fold change is on record?
A: Its log2 fold change is 0.13.

Q: For TNPO1 (UniProt Q92973), which log2 fold change is on record?
A: The log2 fold change was 0.008.

Q: For UHRF1BP1 (UniProt Q6BDS2), which log2 fold change is on record?
A: Its log2 fold change is 0.109.

Q: For TMEM87B (UniProt Q96K49), which log2 fold change is on record?
A: Its log2 fold change is 0.083.

Q: Which log2 fold change does the source give for UBA6 here?
A: Its log2 fold change is 0.

Compound: CC1=C2C(=CC=C1)N=C(N(C2=O)C3=CC=CC=C3C)CN4C=NC5=C(N=CN=C54)N
Experiment: as above
Outline: as §1

Q: VTI1A (UniProt Q96AJ9) was tested. Which log2 fold change did it give?
A: Its log2 fold change is 0.091.

Q: For WASHC2A (UniProt Q641Q2), which log2 fold change is on record?
A: The log2 fold change was -0.017.

Q: With TMEM219 (UniProt Q86XT9) as the target, how does the log2 fold change read?
A: Its log2 fold change is -0.172.

Q: UCHL5 isoform 3 (UniProt Q9Y5K5) was tested. Which log2 fold change did it give?
A: The log2 fold change was -0.123.

Q: Which log2 fold change does the source give for WDR4 (UniProt P57081) here?
A: The log2 fold change was -0.004.

Q: How did the log2 fold change turn out when WDHD1 (UniProt O75717) was run?
A: The log2 fold change was 0.121.

Q: With TMEM223 (UniProt A0PJW6) as the target, how does the log2 fold change read?
A: Its log2 fold change is 0.118.

Q: How did the log2 fold change turn out when VPS37A (UniProt Q8NEZ2) was run?
A: The log2 fold change was 0.126.

Q: How did the log2 fold change turn out when TUBAL3 (UniProt A6NHL2) was run?
A: The log2 fold change was 0.096.

Q: How did the log2 fold change turn out when VPS52 (UniProt Q8N1B4) was run?
A: The log2 fold change was 0.137.

Q: TMEM120A (UniProt Q9BXJ8) was tested. Which log2 fold change did it give?
A: The log2 fold change was 0.012.

Q: For VKORC1 (UniProt Q9BQB6), which log2 fold change is on record?
A: Its log2 fold change is 0.083.

Q: How did the log2 fold change turn out when VAMP7 (UniProt P51809) was run?
A: The log2 fold change was 0.077.

Q: How did the log2 fold change turn out when UBXN8 (UniProt O00124) was run?
A: The log2 fold change was 0.192.

Q: TRMT61A (UniProt Q96FX7) was tested. Which log2 fold change did it give?
A: Its log2 fold change is -0.051.

Q: With TNFRSF8 (UniProt P28908) as the target, how does the log2 fold change read?
A: Its log2 fold change is 0.036.

Q: TRAPPC11 (UniProt Q7Z392) was tested. Which log2 fold change did it give?
A: The log2 fold change was 0.077.

Q: With WDR41 (UniProt Q9HAD4) as the target, how does the log2 fold change read?
A: The log2 fold change was -0.033.

Q: Which log2 fold change does the source give for UBE2Q1 (UniProt Q7Z7E8) here?
A: Its log2 fold change is 0.053.

Q: TRAM1 (UniProt Q15629) was tested. Which log2 fold change did it give?
A: Its log2 fold change is -0.008.

Q: UBA52 (UniProt P62987) was tested. Which log2 fold change did it give?
A: Its log2 fold change is -0.569.

Q: With XIAP (UniProt P98170) as the target, how does the log2 fold change read?
A: Its log2 fold change is 0.

Q: TRIM23 (UniProt P36406) was tested. Which log2 fold change did it give?
A: The log2 fold change was 0.049.

Q: How did the log2 fold change turn out when UFD1 isoform 1 (UniProt Q92890) was run?
A: The log2 fold change was 0.033.

Q: TMEM8A (UniProt Q9HCN3) was tested. Which log2 fold change did it give?
A: The log2 fold change was -0.011.

Q: For TRIM4 (UniProt Q9C037), which log2 fold change is on record?
A: Its log2 fold change is 0.254.

Q: TMEM161B (UniProt Q8NDZ6) was tested. Which log2 fold change did it give?
A: Its log2 fold change is 0.018.

Q: How did the log2 fold change turn out when TNPO1 (UniProt Q92973) was run?
A: Its log2 fold change is -0.012.

Q: How did the log2 fold change turn out when UHRF1BP1 (UniProt Q6BDS2) was run?
A: The log2 fold change was 0.006.

Q: How did the log2 fold change turn out when TMEM87B (UniProt Q96K49) was run?
A: The log2 fold change was -0.031.

Q: For UBA6, which log2 fold change is on record?
A: The log2 fold change was 0.06.

Compound: Cc1sc2c(c1C)C(c1ccc(Cl)cc1)=N[C@@H](CC(=O)OC(C)(C)C)c1nnc(C)n1-2
Experiment: as above
Outline: as §1

Q: VTI1A (UniProt Q96AJ9) was tested. Which log2 fold change did it give?
A: Its log2 fold change is -0.023.

Q: WASHC2A (UniProt Q641Q2) was tested. Which log2 fold change did it give?
A: Its log2 fold change is 0.069.

Q: How did the log2 fold change turn out when TMEM219 (UniProt Q86XT9) was run?
A: The log2 fold change was 0.016.

Q: For UCHL5 isoform 3 (UniProt Q9Y5K5), which log2 fold change is on record?
A: Its log2 fold change is 0.069.

Q: With WDR4 (UniProt P57081) as the target, how does the log2 fold change read?
A: The log2 fold change was -0.025.

Q: With WDHD1 (UniProt O75717) as the target, how does the log2 fold change read?
A: The log2 fold change was 0.002.

Q: For TMEM223 (UniProt A0PJW6), which log2 fold change is on record?
A: The log2 fold change was 0.03.

Q: Which log2 fold change does the source give for VPS37A (UniProt Q8NEZ2) here?
A: The log2 fold change was 0.007.

Q: With TUBAL3 (UniProt A6NHL2) as the target, how does the log2 fold change read?
A: The log2 fold change was -0.051.

Q: With VPS52 (UniProt Q8N1B4) as the target, how does the log2 fold change read?
A: Its log2 fold change is -0.057.

Q: How did the log2 fold change turn out when TMEM120A (UniProt Q9BXJ8) was run?
A: The log2 fold change was -0.11.

Q: How did the log2 fold change turn out when VKORC1 (UniProt Q9BQB6) was run?
A: Its log2 fold change is -0.183.

Q: Which log2 fold change does the source give for VAMP7 (UniProt P51809) here?
A: The log2 fold change was -0.047.

Q: UBXN8 (UniProt O00124) was tested. Which log2 fold change did it give?
A: The log2 fold change was 0.099.

Q: TRMT61A (UniProt Q96FX7) was tested. Which log2 fold change did it give?
A: Its log2 fold change is 0.141.

Q: For TNFRSF8 (UniProt P28908), which log2 fold change is on record?
A: Its log2 fold change is -0.04.

Q: How did the log2 fold change turn out when TRAPPC11 (UniProt Q7Z392) was run?
A: Its log2 fold change is -0.031.

Q: With WDR41 (UniProt Q9HAD4) as the target, how does the log2 fold change read?
A: Its log2 fold change is -0.03.

Q: Which log2 fold change does the source give for UBE2Q1 (UniProt Q7Z7E8) here?
A: The log2 fold change was -0.001.

Q: Which log2 fold change does the source give for TRAM1 (UniProt Q15629) here?
A: Its log2 fold change is 0.049.

Q: UBA52 (UniProt P62987) was tested. Which log2 fold change did it give?
A: The log2 fold change was 0.265.

Q: XIAP (UniProt P98170) was tested. Which log2 fold change did it give?
A: The log2 fold change was 0.048.

Q: Which log2 fold change does the source give for TRIM23 (UniProt P36406) here?
A: Its log2 fold change is -0.096.

Q: Which log2 fold change does the source give for UFD1 isoform 1 (UniProt Q92890) here?
A: The log2 fold change was -0.045.

Q: TMEM8A (UniProt Q9HCN3) was tested. Which log2 fold change did it give?
A: The log2 fold change was 0.038.

Q: How did the log2 fold change turn out when TRIM4 (UniProt Q9C037) was run?
A: Its log2 fold change is -0.04.

Q: TMEM161B (UniProt Q8NDZ6) was tested. Which log2 fold change did it give?
A: Its log2 fold change is 0.092.

Q: TNPO1 (UniProt Q92973) was tested. Which log2 fold change did it give?
A: Its log2 fold change is -0.009.

Q: Which log2 fold change does the source give for UHRF1BP1 (UniProt Q6BDS2) here?
A: Its log2 fold change is -0.001.

Q: TMEM87B (UniProt Q96K49) was tested. Which log2 fold change did it give?
A: The log2 fold change was -0.036.

Q: With UBA6 as the target, how does the log2 fold change read?
A: Its log2 fold change is 0.001.

— the supplement of paper PMC10849652
